Assay outcomes deposited in PubChem BioAssay by several laboratories.
A selection: hits, their analogues and other compounds. The true share with any hit is near 3.6%.
Bead autofluor: compound fluorescence in toxin protease inhibitor counterscreen; compound autofluorescence counterscreen, microsphere flow cytometry; hits give high values; fluorescence intensity (test concentration not listed); hit rate 3.1% among 360,000; in the data active = fluorescence intensity above about 16000; inconclusive = no clear call, values can overlap the other calls
3CLpro inhibitor: SARS-CoV 3CLpro protease inhibition | recombinant SARS-CoV 3CLpro, quenched FRET peptide cleavage | inhibition, % at 6 µM | hit rate 0.14% among 290,000; in the data active = inhibition above about 12%
BJeLR lethal: BJeLR cell viability loss. BJeLR (HRASV12) viability, CellTiter-Glo ATP luminescence, 48 h. inhibition, % (test concentration not listed). hit rate 0.17% among 300,000. AID 1554; in the data active = inhibition above about 50%; inconclusive = no clear call, values can overlap the other calls
Anthrax LF prot: inhibitors of Bacillus anthracis lethal factor protease; inhibition, % at 10 µM; hit rate 0.12% among 360,000; P15917; multiplex microsphere protease cleavage assay, LF; also: plate controls were buffer without enzyme for full effect and enzyme alone for no effect
Target sequence (P15917 whole entry, looked up): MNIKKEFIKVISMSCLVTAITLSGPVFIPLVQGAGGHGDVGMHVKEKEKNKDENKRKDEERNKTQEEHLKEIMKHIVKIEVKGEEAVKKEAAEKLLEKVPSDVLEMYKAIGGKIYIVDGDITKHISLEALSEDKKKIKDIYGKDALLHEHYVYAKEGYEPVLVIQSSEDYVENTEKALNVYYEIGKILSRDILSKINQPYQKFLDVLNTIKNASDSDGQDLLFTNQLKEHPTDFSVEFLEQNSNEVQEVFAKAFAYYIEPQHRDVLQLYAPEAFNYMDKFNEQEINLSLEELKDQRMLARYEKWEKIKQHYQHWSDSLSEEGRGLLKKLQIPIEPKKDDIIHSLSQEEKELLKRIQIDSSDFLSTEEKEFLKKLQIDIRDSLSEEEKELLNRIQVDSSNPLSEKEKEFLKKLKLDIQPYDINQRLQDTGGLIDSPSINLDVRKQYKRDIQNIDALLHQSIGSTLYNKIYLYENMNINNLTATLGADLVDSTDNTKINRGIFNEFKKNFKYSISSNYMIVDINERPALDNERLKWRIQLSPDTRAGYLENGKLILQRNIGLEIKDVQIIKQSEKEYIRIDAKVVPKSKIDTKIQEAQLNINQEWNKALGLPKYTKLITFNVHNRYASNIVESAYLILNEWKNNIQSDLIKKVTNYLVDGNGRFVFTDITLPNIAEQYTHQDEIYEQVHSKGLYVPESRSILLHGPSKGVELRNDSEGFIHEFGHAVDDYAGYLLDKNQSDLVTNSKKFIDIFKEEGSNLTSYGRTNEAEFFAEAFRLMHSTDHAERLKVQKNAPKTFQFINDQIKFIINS
BoNT-A LC inh2: inhibitors of Botulinum neurotoxin A light chain protease | multiplex microsphere protease substrate cleavage, flow cytometry | inhibition, % at 10 µM | hit rate 0.17% among 360,000; also: plate controls were buffer without enzyme for full effect and enzyme alone for no effect
BoNT-F LC inh: inhibitors of Botulinum neurotoxin F light chain protease | Multiplex microsphere protease cleavage assay, flow cytometry | inhibition, % at 10 µM | hit rate 0.22% among 360,000 | AID 588497; in the data active = inhibition above about 35%, passing the limit was not always enough; inconclusive = no clear call, values can overlap the other calls; also: plate controls were buffer without enzyme for full effect and enzyme alone for no effect
* marks the source's active call; other numbers are inactive results; ? = inconclusive; . = not tested or not shown. Rule as the data show it, unless noted: active = inhibition above about 30%; inconclusive = no clear call, values can overlap the other calls; inactive = below that.

SMILES	Bead autofluor	3CLpro inhibitor	BJeLR lethal	Anthrax LF prot	BoNT-A LC inh2	BoNT-F LC inh
CSc1ccc(CCCCCCOC(=O)C(C)(C)C)cc1	2846	.	.	0	-1	-6
COc1ccc(/C=C\C(=O)NCc2ccc3c(c2)cc(C)n3C)cc1OC	2367	-8	-9	-63	62*	-98
Cc1ccc(OCC(=O)Nc2ccc(C)c(F)c2)c([N+](=O)[O-])n1	5845	.	.	6	4	9
CCOC(=O)N1CCN(C(=S)Nc2ccc(C)cc2)CC1	1952	3	-2	0	0	-1
O=C(CCN1CCCCC1)c1ccccc1	16441*	-2	1	1	?	1
CCC(CC)C(=O)Nc1cccc(C(=O)Nc2ccc(S(=O)(=O)Nc3ccc(C)cc3)cc2)c1	22769*	9	-3	1	0	-4
CCOC(=O)C1=C(C)C(c2ccccc2O)NC(=O)N1 (stereo not given)	19487*	0	-6	0	2	2
O=C(CSc1cc(Cl)ccc1Cl)Nc1ccc(N2CCOCC2)cc1	3040	.	.	-6	0	-18
CC(=O)Nc1ccc(S(=O)(=O)N2c3ccc(F)cc3CCC2C)cc1 (stereo not given)	.	.	32	.	.	.
Cc1ccc2nc(N3CCN(C(=O)c4ccc(F)cc4)CC3)c(C#N)cc2c1	4690	5	1	0	5	0
CC1CCCCN1S(=O)(=O)c1ccc(NC(=O)CSc2nnnn2C)cc1 (stereo not given)	21890*	7	4	0	?	1
CCCCn1c(O)c(C(CC)=Nc2ccc(OCC)cc2)c(=O)[nH]c1=O	16712*	2	0	1	-1	-4
CCC(CC)NC(=O)C1CCN(c2ccc(S(=O)(=O)N3CCOCC3)cc2[N+](=O)[O-])CC1	?	.	.	-4	-3	?
COC(=O)CSc1nnc(CNC(=O)c2ccc(S(=O)(=O)N3CCCCC3)cc2)n1C	24100*	-1	.	1	-1	-4
CCN(CC)C(=O)C1CCCN(C/C=C/c2ccccc2)C1 (stereo not given)	25287*	-2	0	-2	-6	-6
O=C(CN(c1ccc(F)cc1)S(=O)(=O)c1ccc2c(c1)OCCO2)NCC1CCCO1 (stereo not given)	22449*	1	4	2	1	1
Cc1c(N=Cc2cc3c(cc2Cl)OCO3)c(=O)n(-c2ccccc2)n1C	23177*	.	-8	-3	1	0
N#CCN1CCC2(O)CCCCC2C1c1ccc2c(c1)OCO2 (stereo not given)	4222	1	2	-9	-3	?
CCCCNS(=O)(=O)c1ccc(OCC(=O)OC)cc1	2701	5	6	1	-1	-16
Cn1c(SCC(=O)NC2CCCCCC2)nnc1-c1cccs1	2991	-5	2	0	-1	10
CSCCC(NC(=O)/C(=C/c1ccco1)NC(=O)c1ccc(Br)o1)C(=O)O (stereo not given)	3932	-4	-2	0	2	-3
CCCCCNCc1cccc(Br)c1	6485	-2	7	1	1	-4
C/C(=N\Nc1ccc(Cl)c(C(=O)O)c1)c1ccc[nH]1	.	-2	-5	.	.	.
Cc1cc(NC(=O)Cn2cc(C(F)(F)F)cc(Cl)c2=O)no1	21524*	9	8	0	?	-5
COc1ccc(/C=C2\COc3ccccc3C2=O)c(OC)c1	3855	10	-3	3	-3	-17
SMILES	Bead autofluor	3CLpro inhibitor	BJeLR lethal	Anthrax LF prot	BoNT-A LC inh2	BoNT-F LC inh
CC(C(=O)Nc1ccc(F)c(F)c1F)N(C)Cc1cccs1 (stereo not given)	5747	6	3	-3	1	-1
CN=C1SC(CC(=O)Nc2ccc(N3CCOCC3)cc2)C(=O)N1C (stereo not given)	25216*	-1	6	-1	?	-8
Cc1ccc(-c2nnn(CC(=O)N(Cc3cccs3)C(C(=O)NC(C)(C)C)c3ccco3)n2)o1 (stereo not given)	11019	2	-7	-3	-1	1
CCCNC(=O)CN1C(=O)c2ccccc2Sc2ncccc21	3990	-1	8	30*	2	-1
Cc1ccc(Cn2ccc(NC(=O)c3cc(-c4ccc(F)cc4)on3)n2)cc1	24044*	-3	7	0	-1	-3
CCN(CC)CCNC(=O)c1ccc(NC(=O)Cc2cccc3ccccc23)cc1	5988	-10	-2	0	2	-1
CC(C)c1ccc2c(c1)CCC1C(C)(CN)CCCC21C (stereo not given)	3721	2	107*	-4	-2	-17
Cn1c(=O)oc2cc(S(=O)(=O)NCCN3CCc4ccccc4C3)ccc21	4614	0	-4	-5	-1	1
CCOC(=O)N1CCN(S(=O)(=O)c2ccc(OCC(=O)OC)c(C)c2)CC1	25177*	-1	5	-1	-7	-11
CC1(C(=O)NS(=O)(=O)Cc2ccccc2)CCN1C(=O)C1(c2ccc(Cl)cc2)CC1 (stereo not given)	3818	.	.	2	0	-3
CC1CCN(S(=O)(=O)c2ccc3c(c2)N(C)C(=O)CC(=O)N3C)CC1	6016	0	-9	-4	1	0
COc1cccc(C(O)c2ncc(-c3cccc4ccccc34)[nH]2)c1 (stereo not given)	3356	.	.	-5	0	-1
Cc1ccc(C)c(OCCn2cc(/C=C(\C#N)C(=O)NCc3cccs3)c3ccccc32)c1	22488*	6	10	-2	2	3
O=C(O)c1cccc(N2C(=O)c3cccc4cccc(c34)C2=O)c1	3411	-4	-4	-6	0	2
CC(C(=O)NCC1CCCCC1)N1CCN(S(=O)(=O)c2cccs2)CC1 (stereo not given)	5197	.	.	0	2	-6
Cc1cccc(NC(=O)Cn2cccc2)c1	20306*	7	-9	-2	-2	-2
CC1(C)Cc2ccccc2-c2nnc(-c3ccc4ccccc4n3)n21	2547	2	1	-2	0	-6
CC(C)(O)CN(C(=O)c1ccc([N+](=O)[O-])cc1)C1CCCC1	3393	.	.	2	0	-4
Cc1cc(NC(=O)CSc2nc(-c3ccc(Cl)cc3)cs2)no1	20504*	0	-7	-2	?	-4
COc1ccc(N2CCN(S(=O)(=O)c3ccc(Cl)c(C(F)(F)F)c3)CC2)cc1	9321	7	-3	-10	0	6
COC(=O)c1ccc2nc(-c3ccc(C)cc3)c(CC3CCCCC3)n2c1	7327	.	.	7	1	-8
Cc1cc2c3c(c1C)C1(C(=O)N3C(C)(C)CC2C)C(C#N)=C(N)Oc2n[nH]c(C)c21 (stereo not given)	8183	2	-9	2	0	-1
CC(=O)NC(c1ccccc1)c1nc(-c2ccc(C)c(C)c2)cs1 (stereo not given)	4006	.	.	0	0	-1
COCC(C)NS(=O)(=O)c1ccc(OC)cc1 (stereo not given)	19695*	3	-8	-1	6	11
Cc1nc(N2CCOCC2)c(C#N)c2c1COC(C)(C)C2	20542*	1	4	-2	-2	-2
